The values that follow come from PubChem BioAssay (Tox21).

Molecules are shown by their SMILES. Values joined by “and” are separate entries in the source; they are usually repeats but may differ in a detail not shown here. Equal entries are not always repeated. Unmarked numbers belong to inactive results. Results filed as inconclusive are left out. Active and inactive are the calls of the source. Unless noted, calls follow the shape of the dose curve; as a rule, active = well fitted curve in the direction sought with a large enough effect in the repeat runs; inconclusive = weak or mixed curves; inactive = no such curve, though single readings can be large; an effect the other way counts as inactive or inconclusive.

A short description of assay [1]: qHTS assay for small molecule agonists of the p53 signaling pathway (AID 651631; calls by dose curve; also: nearly all actives have a fitted effect of over 15% in size; also: potency is read from the fitted curve at half-maximal effect). Summed up: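 Agonist mode screen using a stably integrated beta-lactamase gene under p53 response elements in HCT-116 cells. Compound exposure lasts 16 h at 37 °C; fluorescence intensity is measured following 2 h FRET substrate loading.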
On the technique in general: qHTS replaces the single test concentration by a dilution series.

The nature of assay [2]: qHTS assay for small molecules that induce genotoxicity in human embryonic kidney cells expressing luciferase-tagged ATAD5 (AID 651632). Also: nearly all actives have a fitted effect of over 15% in size. Also: potency is read from the fitted curve at half-maximal effect. The method in brief:
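HEK293T cells carrying luciferase-tagged ATAD5 were given compound or DMSO vehicle and incubated 16 hr at 37C, 5% CO2. Luciferase activity was read after 30 min at room temperature with Amplite; a rise signals genotoxic stress.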

Assay [3] is described as follows: qHTS assay for small molecule agonists of the p53 signaling pathway - cell viability (AID 651633; calls by dose curve;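 also: p53RE-bla HCT reporter cells with a stable beta-lactamase p53 reporter; series mostly up to about 83 µM; nearly all actives have a fitted effect of over 30% in size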). The method in brief: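 p53RE-bla cells, seeded at 4,000 per well and rested 5 h at 37 C/5% CO2, received compounds in DMSO for 16 h at 37 C. CellTiter-Glo was then added, and luminescence was read after 30 min at room temperature to gauge cytotoxicity.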
The nature of assay [4]: qHTS assay for small molecules that induce genotoxicity in human embryonic kidney cells expressing luciferase-tagged ATAD5 - cell viability (AID 651634; calls by dose curve; also: nearly all actives have a fitted effect of over 25% in size). The method in brief: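 HEK293T cells carrying luciferase-tagged ATAD5, 2,000 cells/well, exposed to compound for 15.5 hr at 37C. Viability read as live-cell protease activity by CellTiter-Fluor fluorescence after 30 min at 37C.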

Assay [5] can be described thus: qHTS assay for small molecule disruptors of the mitochondrial membrane potential - cell viability (AID 720634; calls by dose curve; also: nearly all actives have a fitted effect of over 20% in size; also: potency is read from the fitted curve at half-maximal effect). The method in brief: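 HepG2 cells, 2,000 per well, attached overnight, then treated 1 hr at 37 C, 5% CO2. Viability read as ATP by CellTiter-Glo luminescence after 30 min at room temperature. Read in the same wells as the m-MPI membrane-potential dye assay.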

The nature of assay [6]: qHTS assay for small molecule disruptors of the mitochondrial membrane potential (AID 720635). Also: potency is read from the fitted curve at half-maximal effect. Summed up: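 HepG2 cells (2,000/well) attached overnight at 37C, then took compound for 1 hr at 37C, 5% CO2. Mito-MPS dye was added for 30 min; fluorescence was read at 490/535 nm (monomers) and 540/590 nm (aggregates).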
Assay [7] in a line: qHTS assay to test for compound auto fluorescence at 590 nm (red) in HepG2 cells (AID 720674). Summed up:
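Intrinsic compound fluorescence in the red window (Ex/Em 540/590 nm) is measured in attached HepG2 cells exposed for 1 hr, DMSO vehicle as baseline, benchmarked to Rose Bengal sodium.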

Assay [8] is described as follows: qHTS assay to test for compound auto fluorescence at 590 nm (red) in HEK293 cells (AID 720679). The method in brief:
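Intensity at 540nm excitation and 590nm emission is reported as Rose Bengal sodium-equivalent autofluorescence. Measurements followed overnight exposure (37C, 5% CO2) of HEK293 cells, 2,000 per well, to 23 nL compound.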

A short description of assay [9]: qHTS assay to test for compound auto fluorescence at 460 nm (blue) in HEK293 cells (AID 720678). The method in brief: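 HEK293, 2,000 cells/well, 10% dialyzed FBS; attach 4-5 hr 37C; pin compound or DMSO; o/n 37C/5% CO2; fluorescence 405/460 nm; triamterene-equivalent units.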
Assay [10] is described as follows: qHTS assay to test for compound auto fluorescence at 535 nm (green) in HepG2 cells (AID 720675).

Turning to `O=C(CCCCCCC(=O)Nc1ccccc1)NO`, the Potency in [1] was 750 nM (active) and 668 nM (active); in [2] it was 2.11 µM (active) and 1.68 µM (active). For the same compound, the Potency result in assay [3], in assay [4], in [5] and in [6] was “inactive” throughout. Moreover, the result in assay [7] and in assay [8] was inactive.
As to `CC(C)CCCC(=O)O`, the Potency entry in assay [1], in assay [2], in assay [3], in assay [4], in assay [5] and in assay [6] was “inactive” throughout. In addition, the Potency result in [9] is “inactive”. The compound was classed as inactive in [7] and in assay [8].
For `CCCCCC=CCC=CCCCCCCCC(=O)OCC`, the Potency entry in [1], in assay [2], in [3], in [4], in [5] and in [6] was “inactive” in each case. The Potency result in assay [9] was “inactive”. Also, the compound was classed as inactive in [7], in assay [10] and in assay [8].
Turning to `CCN(CC)CCNC(=O)c1ccc(NC(C)=O)cc1`, the Potency entry in assay [1], in assay [2], in assay [3], in [4], in assay [5] and in assay [6] was “inactive” each time. The call in assay [7], in [10] and in assay [8] was inactive.
As to `O=C(Nc1ccc([N+](=O)[O-])cc1)Nc1ccc([N+](=O)[O-])cc1`, the Potency result in assay [1], in [2], in assay [3], in assay [4], in assay [5] and in assay [9] was “inactive” each time. Further, in assay [6], the Potency is 422 nM (active). Besides, the compound was called inactive in assay [7], in assay [10] and in [8].
As to `CCOC(=O)[C@@H](C)Oc1ccc(Oc2nc3ccc(Cl)cc3o2)cc1`, the Potency entry in assay [1], in [2], in [3], in [4], in [5] and in assay [6] was “inactive” in each case. The result in [7], in assay [10] and in assay [8] was inactive.
As to `CC1=CC(=O)CC(C)(C)C1(O)/C=C/C(C)=C\C(=O)O` (centres undefined), the Potency entry in assay [1], in assay [2], in [3], in assay [4], in assay [5] and in [6] was “inactive” throughout. For the same compound, the Potency entry in [9] is “inactive”. The compound was classed as inactive in assay [7] and in assay [8].
`CC1CC(O)CC(C)(C)C1` (centres undefined): the Potency entry in [1], in assay [2], in assay [3], in assay [4], in [5] and in [6] was “inactive” each time. Moreover, in [9], the Potency entry was “inactive”. For the same compound, the call in assay [7], in assay [10] and in [8] was inactive.
As for `Cc1oncc1C(=O)Nc1ccc(C(F)(F)F)cc1`, the Potency result in assay [1], in [3], in assay [4] and in [9] was “inactive” each time. The Potency in [2] was 5.07 µM (active) and 2.73 µM (active); in assay [5], 61.1 µM (active); in [6], 10.1 µM (active) and 7.7 µM (active). For the same compound, the result in assay [7], in [10] and in [8] was inactive.
For `CO[C@H]1O[C@H](CO)[C@@H](O)[C@H](O)[C@H]1O`, the Potency result in [1], in assay [2], in assay [3], in assay [4], in assay [5] and in assay [6] was “inactive” in each case. For the same compound, the Potency entry in [9] is “inactive”. In addition, the outcome in [7], in assay [10] and in assay [8] was inactive.
Turning to `CCC(C(=O)OCCN(CC)CC)c1ccccc1` (centres undefined), the Potency entry in assay [1], in [2], in assay [3], in assay [4], in [5] and in assay [6] was “inactive” in each case. Also, the Potency result in assay [9] is “inactive”. In addition, the call in [7], in assay [10] and in assay [8] was inactive.
For the compound `N#C/C(=C1\SCC(c2ccccc2Cl)S1)n1ccnc1` (centres undefined), the Potency result in [1], in assay [2], in [3], in [4], in [5] and in assay [6] was “inactive” throughout. Further, the Potency entry in [9] is “inactive”. In addition, the outcome in assay [7], in assay [10] and in [8] was inactive.
For `CCCCCCCC/C=C\CCCCCCCC(=O)OC`, the Potency entry in [1], in assay [2], in assay [3], in assay [4], in assay [5] and in assay [6] was “inactive” in each case. In addition, the Potency result in assay [9] is “inactive”. Also, the compound was classed as inactive in assay [7], in [10] and in [8].
Turning to `CCC(=O)Oc1ccc(/C(CC)=C(\CC)c2ccc(OC(=O)CC)cc2)cc1`, the Potency is 15.4 µM (active) in assay [1] and 8630 nM (active) in [6]. Moreover, the Potency result in assay [2], in assay [3], in assay [4], in [5] and in [9] was “inactive” throughout. The result in assay [7] and in assay [8] was inactive.
Consider `CCOC(=N)CC(=O)OCC`, for which the Potency entry in assay [1], in assay [2], in assay [3], in [4], in assay [5] and in assay [9] was “inactive” each time. Moreover, the result in assay [7], in assay [10] and in assay [8] was inactive.
Regarding `CCOC(=O)c1ccccc1C`, the Potency entry in [1], in assay [2], in [3], in assay [4], in assay [5] and in assay [9] was “inactive” throughout. The outcome in assay [7], in [10] and in assay [8] was inactive.
On to `Cc1ccnc2ccccc12`, for which the Potency entry in assay [1], in assay [2], in [3], in assay [4], in assay [5] and in assay [9] was “inactive” in each case. Moreover, the outcome in [7], in [10] and in [8] was inactive.
As to `c1ccc(COCc2ccccc2)cc1`, the Potency entry in [1], in [2], in assay [3], in [4], in [5] and in assay [9] was “inactive” throughout. Also, the compound was classed as inactive in assay [7], in [10] and in assay [8].
On to `OCCSc1ccccc1`, for which the Potency entry in [1], in assay [2], in [3], in [4], in assay [5] and in [9] was “inactive” throughout. The outcome in assay [7], in assay [10] and in assay [8] was inactive.
As to `Cc1nc2ccccn2c(=O)c1CCN1CCC(C(=O)c2ccc(F)cc2)CC1`, the Potency result in [1], in assay [2], in [3], in [4], in assay [5] and in assay [9] was “inactive” in each case. In addition, the result in [7], in assay [10] and in [8] was inactive.
Take `CC1CC(=O)NN=C1c1ccc(NCC(C)(C)NCC(O)COc2cc(Cl)ccc2C#N)cc1` (centres undefined): the Potency entry in [1], in assay [2], in assay [3], in [4], in [5] and in assay [9] was “inactive” in each case. Moreover, the compound was classed as inactive in assay [7], in [10] and in [8].
Consider `C[N+](C)(C)CCOC(N)=O`, for which the Potency entry in assay [1], in assay [2], in assay [3], in assay [4], in [5] and in assay [9] was “inactive” throughout. Moreover, the call in assay [7], in assay [10] and in assay [8] was inactive.
As for `CC(C)OCC1CO1` (centres undefined), the Potency result in assay [1], in assay [2], in assay [3], in assay [4], in assay [5] and in assay [9] was “inactive” in each case. Moreover, the call in assay [7], in [10] and in [8] was inactive.
